Data on nine molecules can be found in PubChem BioAssay (NCI).

SMILES strings stand for the structures. This is part of a sample that, as a whole, favours compounds with a hit. Of some 83,000 tested, about 20% had one in any assay.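 Note: values are percent growth. 100 is the growth of untreated cells, values between 100 and 0 indicate rising inhibition; between -100 and 0 indicates cell death.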 A number with no mark means an inactive call. The source made the active and inactive calls. How the source made its calls: active means growth percent below 10; inactive means the rest.

Test systems include HCT-15 colon; HT29 colon; SNB-75 CNS; SNB-19 CNS; U251 CNS; PC-3 prostate; SK-MEL-5 melanoma; UACC-62 melanoma; SK-MEL-28 melanoma; SK-MEL-2 melanoma; EKVX NSCLC; SN12C renal; UO-31 renal; TK-10 renal; ACHN renal; CAKI-1 renal; A498 renal; CCRF-CEM leukemia; MOLT-4 leukemia; LOX IMVI melanoma.
What all share (assay): NCI-60 one-dose screen, 48 h (100 = growth as untreated, 0 = no growth, -100 = all killed)
Details in all cases: 10 µM

With `COc1ccc(NC(=O)Nc2ccc(OCC(=O)N=Nc3c(O)[nH]c4ccc([N+](=O)[O-])cc34)cc2)cc1`, the growth with HCT-15 colon is 106%; in the assay with HT29 colon it was 95.2%; with SNB-75 CNS it was 72.4%; in the assay with SNB-19 CNS, 40.4%; in the assay with U251 CNS, 25%; in the assay with PC-3 prostate, 81.9%. For the same molecule, the growth with SK-MEL-5 melanoma was 96%; in the assay on UACC-62 melanoma, 104%; with SK-MEL-28 melanoma, 115%; in the assay with SK-MEL-2 melanoma, 89.4%; in the assay with EKVX NSCLC, 83.7%; in the assay with SN12C renal it was 72.5%. For the same molecule, the growth in the assay on UO-31 renal was 94.3%; in the assay on TK-10 renal it was 113%; with ACHN renal, 102%; with CAKI-1 renal it was 92.5%; in the assay on A498 renal, 101%; with CCRF-CEM leukemia it was 93.7%. In addition, the growth in the assay with MOLT-4 leukemia was 100%.
With `Cc1cc(C(F)(F)F)ccc1C(=O)Nc1sc2c(c1C#N)CCC(=O)C2`, the growth with HCT-15 colon is -69.5% (active); with HT29 colon, -27.8% (active); in the assay with SNB-75 CNS, -5.51% (active); with SNB-19 CNS, -2.98% (active); in the assay with U251 CNS, 12%; in the assay on PC-3 prostate, 4.6% (active). The growth was -98.9% (active) in the assay with SK-MEL-5 melanoma; -81.3% (active) in the assay on UACC-62 melanoma; 2.84% (active) in the assay with LOX IMVI melanoma; -38.4% (active) in the assay on SK-MEL-2 melanoma; -25.5% (active) with EKVX NSCLC; -98% (active) with UO-31 renal. The growth is -95.9% (active) in the assay on ACHN renal, -50.8% (active) with CAKI-1 renal, 85.2% in the assay on A498 renal and 6.32% (active) in the assay with CCRF-CEM leukemia.
Turning to `C=C1CCC2C3(C)COC(c4cc(F)cc(F)c4)OC3CCC2(C)C1C/C=C1/C(=O)OCC1O` (stereo not drawn), the growth in the assay with HCT-15 colon is -34.6% (active); with HT29 colon, -29.3% (active); in the assay on SNB-75 CNS, -45.9% (active); with SNB-19 CNS it was -78.5% (active); in the assay with U251 CNS it was -95.2% (active); with PC-3 prostate, -32.1% (active). For the same molecule, the growth in the assay on SK-MEL-5 melanoma was -88.6% (active); with UACC-62 melanoma, -15.2% (active); in the assay on SK-MEL-28 melanoma it was -70.7% (active); in the assay with EKVX NSCLC, -42.8% (active); in the assay with SN12C renal, -31.6% (active); in the assay on UO-31 renal it was -97.1% (active). The growth in the assay with TK-10 renal is -86.3% (active); with ACHN renal, -99.6% (active); in the assay with CAKI-1 renal, -73.2% (active); in the assay with A498 renal, 106%; in the assay with CCRF-CEM leukemia it was 15.1%; with MOLT-4 leukemia it was 8.72% (active).
Turning to `O=C1Nc2cc(Cl)ccc2/C1=C/c1ccc(OCc2ccc(Br)cc2F)cc1`, the growth was -31.8% (active) with HCT-15 colon; 5.82% (active) in the assay on HT29 colon; -12.2% (active) in the assay with SNB-75 CNS; -45.4% (active) in the assay with SNB-19 CNS; -94.6% (active) in the assay with U251 CNS; -42.3% (active) with PC-3 prostate. The growth with SK-MEL-5 melanoma is -66.7% (active); with UACC-62 melanoma, -75.2% (active); in the assay on LOX IMVI melanoma it was -94.5% (active); in the assay on SK-MEL-2 melanoma, -47.2% (active); in the assay on EKVX NSCLC, -13.7% (active); in the assay with SN12C renal, -48.2% (active). In addition, the growth in the assay on TK-10 renal was -54.8% (active); in the assay on ACHN renal it was -79.9% (active); with A498 renal it was -46.4% (active); in the assay with CCRF-CEM leukemia, 5.01% (active); in the assay on MOLT-4 leukemia, 10.3%.
`O=C(c1ccc(Cl)cc1)C1[C@H](c2ccccc2Br)[C@@H](c2ccccc2)NC12C(=O)Nc1ccccc12` (stereo partly drawn): the growth in the assay on HCT-15 colon was 12%; with HT29 colon, -16% (active); with SNB-75 CNS, 33.1%; with SNB-19 CNS, 31.6%; in the assay with U251 CNS, 21.5%; with PC-3 prostate it was 17.3%. Further, the growth was -15.9% (active) with SK-MEL-5 melanoma; 7.38% (active) in the assay on UACC-62 melanoma; -69.1% (active) in the assay on LOX IMVI melanoma; 2.05% (active) in the assay on SK-MEL-2 melanoma; 14% in the assay with EKVX NSCLC; -54.2% (active) in the assay with SN12C renal. Further, the growth in the assay with TK-10 renal is 55.7%; in the assay on ACHN renal, 11.1%; in the assay with CAKI-1 renal it was 14.8%; with A498 renal, 55.5%; with CCRF-CEM leukemia it was 7.61% (active); with MOLT-4 leukemia, 2.61% (active).
With `O=C(N=Nc1c(O)[nH]c2ccc(Br)cc12)c1ccc2nc(-c3ccccc3)[nH]c2c1`, the growth with HCT-15 colon is 63.2%; in the assay on HT29 colon, -41.1% (active); in the assay with SNB-75 CNS it was -46.7% (active); in the assay on SNB-19 CNS it was -47.8% (active); with U251 CNS it was -95.2% (active); with PC-3 prostate, -84.5% (active). Moreover, the growth in the assay on SK-MEL-5 melanoma is -58.9% (active); with UACC-62 melanoma, -96% (active); in the assay with SK-MEL-2 melanoma, -89.7% (active); in the assay with EKVX NSCLC, -4.61% (active); in the assay on SN12C renal it was -94.4% (active); with UO-31 renal, 27.3%. Also, the growth in the assay with TK-10 renal was -25.5% (active); with ACHN renal, -47.3% (active); in the assay with CAKI-1 renal it was 16.8%; in the assay on A498 renal, -55.3% (active); with CCRF-CEM leukemia, -16% (active); in the assay on MOLT-4 leukemia it was -29% (active).
Consider `C=C1CCC2C3(C)COC(c4cccc(F)c4)OC3CCC2(C)C1CC(O)C1=CCOC1=O` (stereo not drawn), for which the growth is 8.31% (active) in the assay with HCT-15 colon; 34.7% in the assay on HT29 colon; 74.2% in the assay on SNB-75 CNS; 95.4% with SNB-19 CNS; 70.2% in the assay on U251 CNS; 45.1% in the assay on PC-3 prostate. In addition, the growth was 60.1% in the assay on SK-MEL-5 melanoma; 64.6% in the assay with UACC-62 melanoma; 64.1% with SK-MEL-28 melanoma; 75.9% in the assay on SK-MEL-2 melanoma; 87.9% in the assay with EKVX NSCLC; 44.3% with SN12C renal. Also, the growth with UO-31 renal is 57.1%; in the assay on TK-10 renal, 113%; in the assay with ACHN renal, 68.6%; in the assay on CAKI-1 renal, 74.7%; in the assay with A498 renal, 125%; with CCRF-CEM leukemia it was 23.2%. In addition, the growth in the assay on MOLT-4 leukemia was 41%.
With `Cc1ccc2nc3c(nc2c1)c1cc(I)ccc1n3CCN(C)C`, the growth was 10.1% in the assay with HCT-15 colon; 14.4% with HT29 colon; 30.6% in the assay with SNB-75 CNS; 24.9% in the assay with SNB-19 CNS; 24.2% in the assay on U251 CNS; 26% in the assay with PC-3 prostate. For the same molecule, the growth was 48.1% in the assay with SK-MEL-5 melanoma; 59.1% with UACC-62 melanoma; 11.9% in the assay with SK-MEL-28 melanoma; 52.2% with SK-MEL-2 melanoma; 30.9% in the assay on EKVX NSCLC; 21.4% in the assay on SN12C renal. Moreover, the growth was 8.11% (active) with UO-31 renal; 48.9% in the assay with TK-10 renal; 6.64% (active) in the assay on ACHN renal; 8.68% (active) in the assay on CAKI-1 renal; 62.9% in the assay with A498 renal; 32.7% in the assay with CCRF-CEM leukemia. Further, in the assay with MOLT-4 leukemia, the growth was 10%.
Take `COc1cc2c(c(OC)c1OC)C(=O)CC(c1cccc(NC(=O)c3cccc(N)c3)c1)O2` (stereo not drawn): the growth in the assay on HCT-15 colon was 64.9%; in the assay on HT29 colon, 94.7%; in the assay on SNB-75 CNS, 77.6%; with SNB-19 CNS, 86.1%; in the assay on U251 CNS, 81.1%; in the assay with PC-3 prostate, 70.9%. Further, the growth is 61.9% with SK-MEL-5 melanoma; 70.2% in the assay on UACC-62 melanoma; 100% with SK-MEL-28 melanoma; 85.2% in the assay on SK-MEL-2 melanoma; 91.9% in the assay on EKVX NSCLC; 74.3% in the assay with SN12C renal. Besides, the growth in the assay on UO-31 renal was 58.6%; with TK-10 renal it was 118%; with ACHN renal, 84.6%; with CAKI-1 renal, 65.9%; in the assay with A498 renal, 98.8%; with CCRF-CEM leukemia it was 49.4%. Also, in the assay with MOLT-4 leukemia, the growth is 43.1%.
